# From PubChem BioAssay (NCI)
# This is part of a sample that, as a whole, favours compounds with a hit. Of some 83,000 tested, about 20% had one in any assay.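 Single-concentration screen, 48 h exposure, 96-well plates. Endpoint: percent growth. Below 10 = active.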 Values without a mark were called inactive. Calls of active or inactive are those of the source.
# How the values were obtained:
# Assay in all cases: NCI-60 one-dose screen, 48 h (100 = growth as untreated, 0 = no growth, -100 = all killed)
# Conditions in all cases: 10 µM unless noted
# BT-549 breast = tested on: BT-549 breast
# MDA-MB-435 melanoma = tested on: MDA-MB-435 melanoma
# SW-620 colon = tested on: SW-620 colon
# MCF7 breast = tested on: MCF7 breast
# HCT-116 colon = tested on: HCT-116 colon
# HCC-2998 colon = tested on: HCC-2998 colon
# KM12 colon = tested on: KM12 colon
Compound,growth (BT-549 breast),growth (MDA-MB-435 melanoma),growth (SW-620 colon),growth (MCF7 breast),growth (HCT-116 colon),growth (HCC-2998 colon),growth (KM12 colon)
COc1cccc2c1CN(C(=O)c1ccc(O)c(C(=O)N3Cc4ccc(OCCC[P+](c5ccccc5)(c5ccccc5)c5ccccc5)cc4C3)c1)C2,65.9%,32%,70.5%,17.9%,80.8%,47.9%,44.4%
Cc1ccc(-n2cc(/C=N/NC(=O)c3ccncc3)c(-c3ccc(S(C)(=O)=O)cc3)n2)cc1,74.1%,23.6%,64.6%,72.2%,61.1%,98.1%,58%
Cc1ccc(-c2nnc(SCc3ccc(O)c4ncccc34)o2)cc1,30%,17.7%,14.1%,10.6%,18.5%,34.4%,11.4%
Cc1ccc(NC(=O)c2ccc(CN3CCOCC3)c(C(F)(F)F)c2)cc1Oc1ccc(-c2[nH]nc3ncnc(N)c23)cc1,66.8%,47.7%,110%,55.8%,55.4%,75.2%,25.4%
COc1ccc(C(=O)Nc2ncc(Cc3ccccc3Cl)s2)cc1,54.8%,-5.1% (active),25.3%,14.3%,7.77% (active),6.97% (active),9.41% (active)
CCNC(=O)N1CCc2cc(OC)c(OCCc3ccc(OC)cc3)cc2C1c1ccc(OC)cc1C (stereo not drawn),22.9%,11.4%,21.9%,21.5%,10.5%,19.5%,24.1%
COc1ccc([C@H]2c3[nH]c4ccccc4c3C[C@H]3C(=O)N(C4CCN(Cc5c(Cl)cccc5Cl)CC4)CC(=O)N23)c(OC)c1,119%,102%,95.4%,84.3%,92.6%,113%,96.8%
O=S(=O)(Oc1ccc(-c2nnc(Nc3ccccc3)s2)cc1)C(F)(F)C(F)(F)C(F)(F)C(F)(F)C(F)(F)C(F)(F)F,112%,103%,103%,90.7%,109%,105%,102%
COc1ccc(N2CCN(C3=C(Cl)C(=O)C(C)=C(C)C3=O)CC2)cc1,117%,105%,113%,92.1%,99.3%,111%,107%
O=C(CN1CCN(c2cc(=O)n(-c3ccccc3)c3ccccc23)CC1)Nc1nc(-c2ccc(Cl)cc2)cs1,46.5%,49.8%,74.3%,20.1%,35.8%,92.4%,64.7%
CCCCCc1ccc(S(=O)(=O)Nc2cccc(-c3csc(NC(=O)CCCCCN4CCN(C)CC4)n3)c2)cc1,93.5%,-33.8% (active),-27.1% (active),-1.18% (active),-36.2% (active),-18% (active),57.4%
C[C@H](CCC(=O)NCc1ccc(C(=O)Nc2ccccc2N)cc1)[C@H]1CC[C@H]2[C@@H]3[C@@H](O)C[C@@H]4C[C@H](O)CC[C@]4(C)[C@H]3CC[C@]12C,54.1%,60.2%,56%,45.7%,31.2%,89.5%,64%
NC(N)=Nc1ccc(Oc2cccc(NC(N)=Nc3ccc(Cl)c(C(F)(F)F)c3)c2)cn1,60.4%,46.4%,38.5%,20.2%,15.8%,62.6%,24.7%
COc1ccccc1NCc1cccn1Cc1ccc(F)cc1,93.3%,99.6%,98.2%,93.1%,93.8%,105%,95.9%
NC(N)=Nc1ccc(Oc2cccc(NC(N)=Nc3ccc(Br)c(C(F)(F)F)c3)c2)cc1,45.9%,57.5%,53.4%,32.2%,42.9%,50.8%,20.4%
O=C(O)c1cn(C2CC2)c2cc(N3CCN(C(=O)CN4C(=O)CSC4=O)CC3)c(F)cc2c1=O,,98.6%,100%,98.8%,98.8%,115%,101%
CCCCCc1ccc(S(=O)(=O)Nc2cccc(-c3csc(NC(=O)CCCCCN4CCN(CCO)CC4)n3)c2)cc1,102%,36.8%,25.6%,19.8%,30.3%,41.5%,88%
O=S(=O)(NCCCNc1nccc(-c2[nH]c(-c3ccccc3)nc2-c2ccc(Cl)c(O)c2)n1)c1ccc(Br)cc1,40.3%,2.09% (active),55.8%,19.5%,14.5%,47.2%,22%
COc1c(N2CC3CCCNC3C2)c(F)cc2c(=O)c(C(=O)N/N=C/c3ccccc3)cn(C3CC3)c12 (stereo not drawn),106%,101%,102%,84.1%,81.1%,113%,101%
CC(C)(C)c1ccc(-c2nnc(-c3nc4ccccc4nc3Cl)o2)cc1,104%,69%,66.2%,-65.9% (active),14.2%,98.5%,65.8%
O=C(CN1CCN(c2cc(=O)[nH]c3ccc(F)cc23)CC1)Nc1ccc(Cl)cc1,47.6%,96%,93.8%,58.8%,57.6%,92.3%,91.6%
COc1cc(OC)cc(C(=O)Nc2sc3c(c2C(N)=O)CCC(=O)C3)c1,11.1%,41.7%,18.6%,24.4%,7.89% (active),88.3%,12%
COc1ccc(/C=N/NC2=NC3C(S2)N(C)C(=O)N3C)cc1 (stereo not drawn),66%,-56.4% (active),16.1%,15.4%,33.5%,67%,20.8%
NS(=O)(=O)c1ccc(Nc2cc(-c3ccccc3)nc(SCC(=O)c3ccccc3)n2)cc1,97.6%,93.4%,102%,89.5%,101%,101%,102%
Cc1cccc2c3c(sc12)C(c1ccc(Cl)cc1)c1c(nc(CC(=O)Nc2ccccc2)[nH]c1=O)O3 (stereo not drawn),77.1%,9.37% (active),40.9%,38.1%,37.7%,85.7%,37.7%
NS(=O)(=O)c1ccc(Nc2nc(SCC(=O)c3ccc(Cl)cc3)nc3c2CCCC3)cc1,67.3%,54.4%,40.5%,25.4%,36.8%,21.6%,19.6%
NS(=O)(=O)c1ccc(Nc2nc(N/N=C/CCc3ccccc3)nc(Nc3ccccc3)n2)cc1,99.4%,101%,104%,96.3%,103%,113%,109%
